These results are taken from PubChem BioAssay AID430 (Sanford-Burnham Center for Chemical Genomics, 2006).

Among all 63,000 compounds or so, about 1,100 (1.7%) were called active. The sample holds actives, similar compounds and a random draw of the others, so the mix is not that of the screen. No stated cut-off is given here; in the data, active means cytotoxicity above about 50%; inactive means the rest. Entries with a potency or affinity are not part of this list.

The test can be described thus: HPDE-C7 pancreatic duct cell viability loss – fluorescence, HTS (AID 430).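 Further: cells exposed to compound for 48 hours before viability readout; 0% = vehicle and 100% = reference cytotoxic drug.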 As to conditions: HPDE-C7 pancreatic duct cells viability, at 10 µM, active compounds read high.
Consider `COc1ccc(Oc2c(-c3ccc(O)cc3O)n[nH]c2C)cc1`, for which the cytotoxicity is 26.3% (inactive).
`C(=C\CSc1nnnn1-c1ccccc1)/CSc1nnnn1-c1ccccc1`: the cytotoxicity is -4.4% (inactive).
The same measure for `CC(=O)N1c2ccccc2N(Cc2ccc(C)cc2C)C(=O)C1(C)C`: 58.4% (active); for `COc1ccc(C2C(C#N)=C(C)NC3=C2C(=O)c2ccccc23)cc1` (centres undefined): 55.2% (active).
`O=C(Nc1cccc2cccnc12)c1ccc(Br)o1`: the cytotoxicity was 5.6% (inactive).
For the compound `COc1ccccc1Oc1ccc(S(=O)(=O)Nc2cccnc2)cc1`, the cytotoxicity is 51.5% (active).
As to `COc1cccc(N2CCN(C(=O)c3[nH]c(C)c(C(C)=O)c3C)CC2)c1`, the cytotoxicity is 53.6% (active).
The same measure for `CSc1nc(N)nc(SCC(=O)OC(C)C)c1C#N`: -1.7% (inactive).
Take `COc1ccccc1NC(=O)CN1CCC(n2nnc3cc(F)ccc32)CC1`: the cytotoxicity is -8.8% (inactive).
Consider `CCOc1ccc2nc(NCCNC(=O)C3CC3)c(C)cc2c1`, for which the cytotoxicity was -13.7% (inactive).
As to `O=C(NC1CCS(=O)(=O)C1)c1cn(-c2ccccc2)nc1-c1ccccc1` (centres undefined), the cytotoxicity is 59.8% (active).
In the case of `Cc1ccc2c(c1)nnn2C1CCN(C(=O)C2CCCCC2)CC1`, the cytotoxicity is -12.5% (inactive).
Take `CCC(c1nnnn1Cc1cccs1)N1CCN(c2nc3ccccc3s2)CC1` (centres undefined): the cytotoxicity is -1.9% (inactive).
To `CS(=O)(=O)N(CC(=O)NCCSCc1cccc(Cl)c1)c1ccc2c(c1)OCO2` belongs 0.9% (inactive); to `O=C(Nc1ccccc1Cl)c1c(F)c(F)c(F)c(F)c1F`, -8.2% (inactive).
The same measure for `O=C(NCCSCc1ccco1)Nc1ccc(Cl)cc1`: -8.4% (inactive); for `CCNc1sc(C(=O)c2cccs2)c(N)c1-c1nc2ccccc2s1`: 73.7% (active).
With `Cc1ccc(-c2noc(CSc3nc(N)cc(N)n3)n2)cc1`, the cytotoxicity was -1.6% (inactive).
Consider `OC(CCN1CCCC1)(c1ccccc1)C1CCCCC1` (centres undefined), for which the cytotoxicity was 8.5% (inactive).
With `c1ccc(Nc2ncnc3c2oc2ccccc23)cc1`, the cytotoxicity was -9.3% (inactive).
Consider `O=C(CCc1ccccc1)Nc1nnc(-c2cccs2)o1`, for which the cytotoxicity was -3% (inactive).
To `Cc1cccc(CN2CCN(c3ccccn3)CC2)c1` belongs -18.2% (inactive); to `CC(=O)c1c(C)[nH]c(C(=O)N2CCc3ccccc32)c1C`, 1.3% (inactive).
For the compound `COc1ccc(S(=O)(=O)NCCc2csc(C)n2)cc1C`, the cytotoxicity is 0.1% (inactive).
With `COc1cc(C2Nc3cccc4cccc(c34)N2)ccc1OC(C)=O`, the cytotoxicity was 41.1% (inactive).
In the case of `N#CCSc1n[nH]c2nc3c(c(=O)n12)C1(CCCC1)Cc1ccccc1-3`, the cytotoxicity is 54.9% (active).
Regarding `CC(C)Sc1nc2c(cnn2-c2ccccc2)c(=O)[nH]1`, the cytotoxicity was -15.9% (inactive).
With `O=C(CS(=O)(=O)c1ccccc1)N1CCCCCC1`, the cytotoxicity was -5.2% (inactive).
Consider `CCCN(CCC)S(=O)(=O)c1ccc(C(=O)Nc2nnc(-c3cc(OC)cc(OC)c3)o2)cc1`, for which the cytotoxicity was 47.5% (inactive).
Consider `CCOC(=O)c1c(C)oc2c1c1c(c3ccccc32)OCN(Cc2cccnc2)C1`, for which the cytotoxicity was 2.1% (inactive).
For the compound `CCOc1cc2[nH]c(=O)n(CCCCC(=O)NC3CCCCCC3)c(=O)c2cc1OCC`, the cytotoxicity is 2.3% (inactive).
To `Cc1ccc(O)c(Sc2cc(C)ccc2O)c1` belongs 52.6% (active); to `COc1ccc(C(=O)CSC2=C(C#N)C3(CCCCC3)C(C#N)=C(N)N2)cc1`, 22.5% (inactive); to `C(=C\c1ccccc1)/CN1CCN(C(c2ccccc2)c2ccccc2)CC1`, 13% (inactive).
The same measure for `Cn1c(=O)oc2cc(S(=O)(=O)N3CCCC(C(=O)NCc4cccs4)C3)ccc21` (centres undefined): -3.9% (inactive); for `CC1(C)Cc2cccc(OCC(=O)N3CCN(S(=O)(=O)c4ccccc4)CC3)c2O1`: -2.1% (inactive); for `COc1ccc(C2c3c(-c4cc(Cl)c(C)cc4O)n[nH]c3C(=O)N2Cc2cccnc2)cc1OC` (centres undefined): 26.6% (inactive).
Regarding `Cc1cc(C)c2c(CN3CCN(C)CC3)cc(=O)oc2c1`, the cytotoxicity was -8.5% (inactive).
The same measure for `CCn1c2ccccc2c2cc(NC(=O)CSc3nnc(-c4ccccc4OC)n3N)ccc21`: 57.2% (active); for `COc1cccc(-c2cc(C(=O)N3CCCc4ccccc43)no2)c1`: -19.5% (inactive); for `Cc1cc(C)n(CC(=O)n2c3c(c4ccccc42)CCCC3)n1`: -18.6% (inactive).
In the case of `CCC1(CC)Nc2ccccc2C(=O)N1c1ccc(NC(C)=O)cc1`, the cytotoxicity is 10.6% (inactive).
As for `N#Cc1c(NCCO)nc(NCc2ccccc2)c2c1CCN(Cc1ccccc1)C2`, the cytotoxicity was 34.2% (inactive).
As to `COc1cccc(/C(O)=C2/C(=O)C(=O)N(CCN3CCOCC3)C2c2cccnc2)c1` (centres undefined), the cytotoxicity is -7.7% (inactive).
To `COc1cc(O)c(NC(C)=O)c2nonc12` belongs -7.7% (inactive); to `O=C1CC(c2ccco2)CC(O)=C1C=NCCO` (centres undefined), 5.2% (inactive).
For `Cc1ccc2[nH]c3c(N4CCN(Cc5ccc6c(c5)OCO6)CC4)ncnc3c2c1`, the cytotoxicity is 30.3% (inactive).
For the compound `O=C(Cc1cccs1)NCc1ccco1`, the cytotoxicity was 5.7% (inactive).
The same measure for `CC(C)C(=O)NC(c1ccco1)c1ccc2cccnc2c1O` (centres undefined): -17.7% (inactive).
Consider `CCOC(=O)c1ccc(Oc2nc(NC)nc(SC)n2)cc1`, for which the cytotoxicity was -15.9% (inactive).
In the case of `CCc1nnc(NC(=O)c2cnccn2)s1`, the cytotoxicity was -17.9% (inactive).
The same measure for `O=C(Cc1cccs1)N1CCCC(c2nc3c(nnn3Cc3ccc(F)cc3)c(=O)[nH]2)C1` (centres undefined): 3.7% (inactive).
For the compound `O=c1oc(-c2cc3ccccc3o2)nc2sc3c(c12)CCCC3`, the cytotoxicity was 51.3% (active).
The same measure for `Cc1cc(C)c2c(=O)n(CC(=O)NCCCN3CCOCC3)sc2n1`: 6.4% (inactive); for `CC1CCN(S(=O)(=O)c2ccc(NC(=O)Cn3nnc(-c4ccccc4)n3)cc2)CC1`: 3.7% (inactive).
Consider `CC(=O)N1CCc2cc(S(=O)(=O)CCC(=O)NCc3ccc4c(c3)OCO4)ccc21`, for which the cytotoxicity is -4.4% (inactive).
Turning to `O=C(c1cnn2c(C(F)(F)F)cc(-c3ccco3)nc12)N1CCCc2ccccc21`, the cytotoxicity was 4.7% (inactive).
Take `Cc1sc(NC(=O)CSc2nnc(COc3ccccc3)n2C)c(C#N)c1C`: the cytotoxicity is 4.2% (inactive).
With `Cc1ccc(Oc2ccc(S(=O)(=O)N3CCOCC3)cc2C(N)=O)c(-n2nc3ccccc3n2)c1`, the cytotoxicity is 53.1% (active).
To `CC(NC(=O)NC1CCCCC1)C(c1cccs1)N1CCOCC1` (centres undefined) belongs -7.5% (inactive); to `COC(=O)c1[nH]c2cc(OC)ccc2c1NC(=O)CCN1CCN(Cc2ccc3c(c2)OCO3)CC1`, -20.7% (inactive); to `CCOC(=O)N1CCN(C(=O)c2ccc3c(c2)sc2nc(-c4ccc(OC)cc4)cn23)CC1`, 12.1% (inactive).
As to `COc1ccc(CCn2nnnc2C(CC(C)C)N2CCC(C(N)=O)CC2)cc1OC` (centres undefined), the cytotoxicity is -10.9% (inactive).
Consider `COC(=O)C1=C(O)CSC1=Nc1cccc(C(F)(F)F)c1`, for which the cytotoxicity is 6.1% (inactive).
